Measurements taken from PubChem BioAssay (NCATS).
Inconclusive results are not listed. Activity calls are given as the source filed them. Unless noted, calls come from the whole dose curve; as a rule, active = well fitted curve in the direction sought with a large enough effect; inconclusive = small, poorly fitted or top-dose-only effect, or another doubt; inactive = no such curve, though single readings can be large; an effect the other way counts as inactive or inconclusive.

Columns and labels:
[1] = target: Estrogen receptor (Homo sapiens) (UniProt P03372); assay: qHTS assay for small molecule antagonists of estrogen receptor alpha signaling (AID 588513; active = well fitted curve in the direction sought with a large enough effect in the signal ratio, with a control signal flat, not every such curve was filed as active; the % refers to the signal ratio; note: % is set by controls: 0 for no effect and ±100 for the full control effect); details: ER-alpha-UAS-bla HEK293, beta-lactamase ratio, antagonist mode; series mostly up to 76.9 µM
How it was run: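 ER-alpha-UAS-bla GripTite HEK 293 cells in 2% charcoal/dextran-treated FBS medium; compounds titrated (1:2, duplicate), then stimulated with 0.5 nM 17-beta-estradiol for 18 h at 37C. CCF4 beta-lactamase fluorescence; Hill-fit IC50 and efficacy.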

[2] = target: Estrogen receptor (Homo sapiens) (UniProt P03372); assay: qHTS assay for small molecule agonists of estrogen receptor alpha signaling (AID 588514; calls by dose curve;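 note: 0% = vehicle only and 100% = reference agonist; nearly all actives have a fitted effect of over 70% in size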); details: ER-alpha-UAS-bla HEK293, beta-lactamase ratio, 18 h; series mostly up to 76.8 µM
How it was run: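 Cells were plated at 5000/well, incubated 4 hrs at 37 C, dosed with compound titration series, incubated 18 hrs at 37 C, loaded with CCF4 dye for 2 hrs at RT, then fluorescence was read.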

[3] = target: Glucocorticoid receptor (Homo sapiens) (UniProt P04150); assay: qHTS assay for small molecule agonists of glucocorticoid receptor signaling (AID 588532; active = well fitted curve in the direction sought with a large enough effect in the signal ratio, with a control signal flat; the % refers to the signal ratio;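 note: 100% = dexamethasone at 0.1 µM and 0% = DMSO only wells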); details: HeLa MMTV-bla, beta-lactamase ratio, agonist, 18 h; stronger effect = higher value; percent of dexamethasone control, DMSO zero
How it was run: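 MMTV-bla HeLa beta-lactamase reporter cells in 1% charcoal/dextran FBS medium, compounds up to 92 uM for 18 h at 37 C, CCF4 readout; normalized to 0.1 uM dexamethasone (100%), EC50 and efficacy from Hill fits.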

[4] = qHTS assay for small molecule antagonists of peroxisome proliferator-activated receptor delta signaling (AID 588535); details: HEK293T PPARd-UAS-bla, beta-lactamase FRET ratio, 18 h; 460 nm channel;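 note: cells co-treated with a PPAR-delta agonist as stimulator during compound exposure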
How it was run: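 Antagonist-mode beta-lactamase reporter (GeneBLAzer PPAR-delta-UAS-bla) in HEK293T cells, 2% charcoal/dextran FBS, 4000 cells/well. Compound titrations, 18 h at 37 C; CCF4 ratio read, IC50 and efficacy from Hill fits.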

[5] = target: Peroxisome proliferator-activated receptor gamma (Homo sapiens) (UniProt P37231); assay: qHTS assay for small molecule agonists of peroxisome proliferator-activated receptor gamma signaling (AID 588536; active = well fitted curve in the direction sought with a large enough effect in the signal ratio, with a control signal flat, not every such curve was filed as active; the % refers to the signal ratio;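 note: 0% = DMSO basal wells and 100% = rosiglitazone at 2 µM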); details: HEK293 PPARg-UAS-bla, beta-lactamase ratio, 16 h, percent of rosiglitazone response, DMSO as zero; series mostly up to 76.7 µM
How it was run: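 HEK293 UAS-bla reporter line, 1% charcoal/dextran FBS; titration, 16 h, 37 C; CCF4 loading 2 h RT; fluorescence 460/530 nm. Normalized to rosiglitazone 2 uM = 100%, DMSO = 0%.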

[6] = qHTS assay for small molecule agonists of retinoid X receptor alpha signaling (AID 588544; calls by dose curve;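 for activation: 0% = DMSO basal wells and 100% = reference agonist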); details: HEK293T RXRa-UAS-bla, beta-lactamase reporter, 18 h; 530 nm emission
[7] = target: Retinoic acid receptor RXR-alpha (Homo sapiens) (UniProt P19793); assay: as above; details: HEK293T RXRa-UAS-bla, beta-lactamase reporter, 18 h; series mostly up to 76.7 µM
[8] = target: Thyroid hormone receptor beta (Homo sapiens) (UniProt P10828); assay: qHTS assay for small molecule agonists of thyroid hormone receptor beta signaling (AID 588545; calls by dose curve); details: TR-UAS-bla GripTite HEK 293, beta-lactamase ratio, agonist mode, 18 h; series mostly up to 76.7 µM
How it was run: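 HEK 293 TR-UAS-bla; agonist mode; 18 hrs, 37 C; CCF4, ex 405/em 460 and 530 nm; norm. T3 10 nM = 100%, DMSO = 0%; Hill fit → EC50, efficacy.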

[9] = qHTS assay for small molecule antagonists of retinoid X receptor alpha signaling (AID 588546; active = well fitted inhibition curve with a large enough effect in the signal ratio, with a control signal flat, not every such curve was filed as active; the % refers to the signal ratio;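 note: cells stimulated with 9-cis-retinoic acid as agonist; % is set by controls: 0 for no effect and ±100 for the full control effect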); details: HEK293T RXRa-UAS-bla, beta-lactamase ratio, antagonist mode; measured here: W530 green channel, cytotoxicity proxy
How it was run: (§1)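 Beta-lactamase reporter inhibition, read as CCF4 fluorescence ratio (ex 405, em 460/530 nm) after 2 h at RT. HEK293T UAS-bla cells, 2500/well, were stimulated with 9-cis-RA at 500 or 100 nM final alongside test compound for 18 h at 37 C.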

[10] = target: Retinoic acid receptor RXR-alpha (Homo sapiens) (UniProt P19793); assay: as above; details: HEK293T RXRa-UAS-bla, beta-lactamase ratio, antagonist mode
How it was run: as §1

[11] = target: Thyroid hormone receptor beta (Homo sapiens) (UniProt P10828); assay: qHTS assay for small molecule antagonists of thyroid hormone receptor beta signaling (AID 588547; active = well fitted inhibition curve with a large enough effect in the signal ratio, with a control signal flat, not every such curve was filed as active; the % refers to the signal ratio;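 note: cells stimulated with 0.4 nM T3 agonist during compound exposure; % is set by controls: 0 for no effect and ±100 for the full control effect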); details: TR-UAS-bla HEK293, beta-lactamase ratio, antagonist mode, 18 h
How it was run: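 TR-UAS-bla GripTite HEK293 cells in 2% charcoal/dextran FBS medium; compounds 0.59 nM to 92 uM with T3 at 0.4nM final, 18 h at 37 C. Beta-lactamase read by CCF4 fluorescence (460/530 nm); Hill fits gave IC50 and efficacy.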

[12] = qHTS assay for small molecule activators of the nuclear factor-kappa B (NF-kB) signaling pathway (AID 651749; active = well fitted activation curve with a large enough effect in the signal ratio; the % refers to the signal ratio; note: % of control where 0% means no effect); details: NF-kB-bla ME-180 cells, beta-lactamase FRET ratio, 16 h; activation: stronger effect = higher value
How it was run: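 NF-kB-bla ME-180 cells carrying a beta-lactamase reporter under an NF-kB response element, 2,000 cells/well, exposed to compound for 16 hr at 37C; FRET-based beta-lactamase fluorescence read-out of pathway activation.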

[13] = qHTS assay for environmental chemicals that activate the Aryl hydrocarbon Receptor (AhR) signaling pathway (AID 651777); details: 1A2-DRE human hepatoma cells, luciferase, 24 h; activation: stronger effect = higher value; note: % of control where 0% means no effect; nearly all actives have a fitted effect of over 15% in size
How it was run: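 1A2-DRE human hepatoma reporter line; 1,200 cells/well; cmpd or DMSO 24 h, 37 C/5% CO2; One-Glo 30 min RT; luciferase lum.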

[14] = target: Peroxisome proliferator-activated receptor alpha (Homo sapiens) (UniProt Q07869); assay: qHTS assay for small molecule agonists of the peroxisome proliferator-activated receptor alpha (PPARalpha) signaling pathway (AID 651778); details: PathHunter PPARalpha complementation, chemiluminescence, 6 h; max response: stronger effect = higher value; note: % of control where 0% means no effect
How it was run: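 Enzyme-fragment complementation assay in which ligand-bound PPARalpha translocates and forms an active enzyme that generates chemiluminescence. Cells were plated overnight, exposed to compound for 6 hr at 37 C, and then given detection reagent for 60 min at room temperature.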

[15] = qHTS assay for small molecule agonists of the antioxidant response element (ARE) signaling pathway measured by Nrf2-dependant transcriptional activity - cell viability counter screen (AID 720653; active = well fitted curve in the direction sought with a large enough effect in the repeat runs; an effect the other way counts as inactive or inconclusive; note: % is set by controls: 0 for no effect and ±100 for the full control effect); details: ARE-bla HepG2 viability, CellTiter-Glo ATP luminescence, 16 h; max response: stronger effect = lower value
How it was run: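 ARE-bla HepG2 cells treated with compounds for 16 h at 37C; this counter screen measures viability as intracellular ATP by CellTiter-Glo luminescence after 30 min at room temperature.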

[16] = qHTS assay for cell viability of HEK293 cells (AID 743288); details: ATP luminescence (CellTiter-Glo), 18 h; max response: stronger effect = lower value; note: % is set by controls: 0 for no effect and ±100 for the full control effect; nearly all actives have a fitted effect of over 50% in size
How it was run: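 Parental HEK293 cells, 2,000 per well, preincubated at least 5 h at 37 C, then exposed to compounds in DMSO for 18 h at 37 C. Viability by CellTiter-Glo ATP luminescence after 30 min at room temperature.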

[17] = qHTS assay for cell viability of the p53RE-bla HCT-116 cell line (AID 743292); details: p53RE-bla HCT-116 viability, ATP luminescence, 16 h; series mostly up to 95 µM; note: % is set by controls: 0 for no effect and ±100 for the full control effect; nearly all actives have a fitted effect of over 55% in size
How it was run: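 HCT-116 p53RE-bla cells seeded 4,000/well; 5 h at 37 C; compound (DMSO) added; 16 h at 37 C; CellTiter-Glo added, 30 min RT; luminescence read.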

[18] = target: Nuclear receptor subfamily 1 group I member 2 (Rattus norvegicus) (UniProt Q9R1A7); assay: qHTS assay for small molecule activators of the rat pregnane X receptor (rPXR) signaling pathway (AID 651751; call rule not given here; note: 0% is about no effect); details: rPXR reporter cells, luciferase (One-Glo), 24 h
[19] = qHTS assay for small molecule activators of the human pregnane X receptor (PXR) signaling pathway (AID 720659; call rule not given here; note: 0% is about no effect); details: DPX-2 HepG2 CYP3A4-luciferase, 24 h; series mostly up to 92.3 µM
[20] = target: Vitamin D3 receptor (Homo sapiens) (UniProt P11473); assay: qHTS assay for small molecule antagonists of vitamin D receptor signaling (AID 588541; calls by dose curve); details: HEK293T VDR-UAS-bla, beta-lactamase ratio, antagonist mode; series mostly up to 76.7 µM
How it was run: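 VDR-UAS-bla HEK293T cells in 2% charcoal-stripped FBS were stimulated with 1-alpha,25-dihydroxyvitamin D3 (3 nM final) plus compound for 16 h at 37 C. The beta-lactamase CCF4 readout was normalized to 50 nM agonist and DMSO, and Hill fits gave IC50.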

Retinoic acid receptor RXR-alpha (Homo sapiens), sequence (P19793 whole entry, looked up): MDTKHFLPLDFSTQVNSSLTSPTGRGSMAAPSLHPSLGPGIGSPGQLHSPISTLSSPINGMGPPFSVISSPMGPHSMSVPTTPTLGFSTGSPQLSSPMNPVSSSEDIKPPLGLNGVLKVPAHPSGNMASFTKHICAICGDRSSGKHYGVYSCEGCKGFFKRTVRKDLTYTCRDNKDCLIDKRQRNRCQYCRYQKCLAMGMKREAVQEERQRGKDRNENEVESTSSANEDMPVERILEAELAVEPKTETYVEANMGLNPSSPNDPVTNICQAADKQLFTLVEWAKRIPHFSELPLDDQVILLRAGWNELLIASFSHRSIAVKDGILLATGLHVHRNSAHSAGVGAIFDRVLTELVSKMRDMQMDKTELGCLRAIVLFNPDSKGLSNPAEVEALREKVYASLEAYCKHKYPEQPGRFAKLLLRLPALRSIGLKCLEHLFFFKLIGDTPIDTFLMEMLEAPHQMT
Nuclear receptor subfamily 1 group I member 2 (Rattus norvegicus), sequence (Q9R1A7 whole entry, looked up): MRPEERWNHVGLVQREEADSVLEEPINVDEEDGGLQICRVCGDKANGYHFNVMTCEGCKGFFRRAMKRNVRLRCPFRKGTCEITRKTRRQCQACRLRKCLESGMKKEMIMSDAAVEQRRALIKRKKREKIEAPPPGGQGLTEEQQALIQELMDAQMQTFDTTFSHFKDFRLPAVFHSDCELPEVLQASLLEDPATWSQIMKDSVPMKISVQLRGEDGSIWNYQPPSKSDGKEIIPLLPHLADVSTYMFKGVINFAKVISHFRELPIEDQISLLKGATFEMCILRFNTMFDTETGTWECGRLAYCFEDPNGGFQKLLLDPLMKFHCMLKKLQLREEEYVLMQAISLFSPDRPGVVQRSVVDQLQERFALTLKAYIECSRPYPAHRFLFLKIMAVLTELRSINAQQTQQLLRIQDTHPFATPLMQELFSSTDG
Peroxisome proliferator-activated receptor gamma (Homo sapiens), sequence (P37231 whole entry, looked up): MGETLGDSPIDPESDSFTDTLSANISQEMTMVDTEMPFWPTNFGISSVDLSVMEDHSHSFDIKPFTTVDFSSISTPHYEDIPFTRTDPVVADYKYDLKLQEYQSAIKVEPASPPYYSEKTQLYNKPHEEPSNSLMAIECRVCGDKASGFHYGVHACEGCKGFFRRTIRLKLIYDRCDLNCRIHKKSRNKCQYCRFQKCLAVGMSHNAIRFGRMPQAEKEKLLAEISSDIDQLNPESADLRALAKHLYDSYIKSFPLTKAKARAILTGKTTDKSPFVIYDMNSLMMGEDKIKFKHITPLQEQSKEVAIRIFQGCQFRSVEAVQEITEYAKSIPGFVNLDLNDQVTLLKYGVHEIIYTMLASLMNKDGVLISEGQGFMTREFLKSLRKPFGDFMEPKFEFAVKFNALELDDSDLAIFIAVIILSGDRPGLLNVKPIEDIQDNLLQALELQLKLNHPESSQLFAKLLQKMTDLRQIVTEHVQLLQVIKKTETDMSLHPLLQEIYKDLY
Glucocorticoid receptor (Homo sapiens), sequence (P04150 whole entry, looked up): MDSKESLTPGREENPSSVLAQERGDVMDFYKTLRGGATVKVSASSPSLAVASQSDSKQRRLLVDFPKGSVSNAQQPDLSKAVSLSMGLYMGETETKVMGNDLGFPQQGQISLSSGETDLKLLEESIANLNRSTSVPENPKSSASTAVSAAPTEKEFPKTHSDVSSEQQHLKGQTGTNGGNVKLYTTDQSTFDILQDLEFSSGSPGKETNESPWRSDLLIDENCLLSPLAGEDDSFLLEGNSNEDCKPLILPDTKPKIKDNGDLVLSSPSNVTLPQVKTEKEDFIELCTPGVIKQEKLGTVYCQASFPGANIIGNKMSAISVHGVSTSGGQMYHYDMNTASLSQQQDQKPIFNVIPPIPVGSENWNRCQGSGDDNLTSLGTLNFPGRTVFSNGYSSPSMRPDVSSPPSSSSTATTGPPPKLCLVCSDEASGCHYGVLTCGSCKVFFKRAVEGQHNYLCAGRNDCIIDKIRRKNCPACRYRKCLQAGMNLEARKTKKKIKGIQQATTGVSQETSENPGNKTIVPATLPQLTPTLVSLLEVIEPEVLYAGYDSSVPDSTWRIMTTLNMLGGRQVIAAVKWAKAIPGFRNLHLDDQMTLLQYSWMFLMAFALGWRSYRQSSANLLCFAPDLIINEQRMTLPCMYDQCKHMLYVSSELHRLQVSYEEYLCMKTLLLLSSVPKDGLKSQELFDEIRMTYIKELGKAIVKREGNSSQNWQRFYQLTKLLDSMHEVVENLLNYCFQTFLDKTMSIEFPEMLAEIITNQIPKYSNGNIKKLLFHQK
Thyroid hormone receptor beta (Homo sapiens), sequence (P10828 whole entry, looked up): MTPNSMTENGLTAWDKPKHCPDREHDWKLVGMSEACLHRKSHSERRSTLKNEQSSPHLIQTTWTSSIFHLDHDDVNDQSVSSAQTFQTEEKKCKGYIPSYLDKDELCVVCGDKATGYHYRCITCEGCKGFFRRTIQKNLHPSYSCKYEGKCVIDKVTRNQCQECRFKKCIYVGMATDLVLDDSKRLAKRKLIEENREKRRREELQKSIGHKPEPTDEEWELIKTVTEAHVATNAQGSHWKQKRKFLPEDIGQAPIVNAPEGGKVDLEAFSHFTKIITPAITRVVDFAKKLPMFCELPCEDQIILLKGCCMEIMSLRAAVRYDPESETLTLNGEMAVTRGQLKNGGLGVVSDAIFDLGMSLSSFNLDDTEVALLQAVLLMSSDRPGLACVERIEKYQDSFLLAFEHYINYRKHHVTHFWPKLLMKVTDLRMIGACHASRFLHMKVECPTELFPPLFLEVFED
Peroxisome proliferator-activated receptor alpha (Homo sapiens), sequence (Q07869 whole entry, looked up, the tested form may be a part): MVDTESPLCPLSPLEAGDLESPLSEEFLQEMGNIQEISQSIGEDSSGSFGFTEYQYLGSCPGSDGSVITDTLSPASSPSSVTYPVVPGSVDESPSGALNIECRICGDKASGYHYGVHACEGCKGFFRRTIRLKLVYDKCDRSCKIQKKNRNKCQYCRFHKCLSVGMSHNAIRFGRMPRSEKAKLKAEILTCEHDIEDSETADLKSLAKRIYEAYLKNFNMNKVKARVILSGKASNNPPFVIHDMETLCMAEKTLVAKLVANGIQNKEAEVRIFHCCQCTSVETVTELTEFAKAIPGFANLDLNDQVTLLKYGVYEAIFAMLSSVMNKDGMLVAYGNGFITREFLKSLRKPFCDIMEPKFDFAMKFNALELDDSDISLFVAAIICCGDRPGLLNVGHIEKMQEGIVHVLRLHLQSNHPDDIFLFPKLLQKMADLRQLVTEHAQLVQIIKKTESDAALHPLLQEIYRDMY
Estrogen receptor (Homo sapiens), sequence (P03372 whole entry, looked up): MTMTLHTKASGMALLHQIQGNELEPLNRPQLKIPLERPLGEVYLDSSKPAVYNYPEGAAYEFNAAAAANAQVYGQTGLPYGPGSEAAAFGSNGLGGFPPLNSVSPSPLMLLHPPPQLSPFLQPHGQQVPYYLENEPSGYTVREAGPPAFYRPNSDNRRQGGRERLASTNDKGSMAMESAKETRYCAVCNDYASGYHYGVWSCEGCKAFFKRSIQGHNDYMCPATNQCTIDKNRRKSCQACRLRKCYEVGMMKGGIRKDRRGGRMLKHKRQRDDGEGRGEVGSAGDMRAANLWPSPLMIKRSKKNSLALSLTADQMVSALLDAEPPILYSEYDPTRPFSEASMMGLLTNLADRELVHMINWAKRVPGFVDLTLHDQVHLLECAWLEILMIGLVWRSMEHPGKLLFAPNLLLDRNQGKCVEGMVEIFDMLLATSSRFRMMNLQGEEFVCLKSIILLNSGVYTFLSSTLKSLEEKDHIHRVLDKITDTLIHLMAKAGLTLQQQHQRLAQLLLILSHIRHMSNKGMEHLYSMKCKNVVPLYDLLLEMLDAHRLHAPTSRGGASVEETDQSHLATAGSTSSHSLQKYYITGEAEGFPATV
Vitamin D3 receptor (Homo sapiens), sequence (P11473 whole entry, looked up): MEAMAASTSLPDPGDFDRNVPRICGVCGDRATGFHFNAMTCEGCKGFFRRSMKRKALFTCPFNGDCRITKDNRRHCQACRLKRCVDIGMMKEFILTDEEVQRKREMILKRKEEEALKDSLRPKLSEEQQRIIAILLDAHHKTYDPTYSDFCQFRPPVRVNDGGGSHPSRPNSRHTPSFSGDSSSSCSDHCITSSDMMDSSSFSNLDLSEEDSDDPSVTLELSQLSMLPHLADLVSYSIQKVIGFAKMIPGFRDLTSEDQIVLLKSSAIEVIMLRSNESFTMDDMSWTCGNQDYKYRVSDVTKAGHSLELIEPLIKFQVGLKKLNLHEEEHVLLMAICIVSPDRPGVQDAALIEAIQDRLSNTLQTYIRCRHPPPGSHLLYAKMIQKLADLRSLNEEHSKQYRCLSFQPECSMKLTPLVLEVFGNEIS

Row | SMILES | Potency [1] | Potency [2] | activation [3] | max response [4] | outcome [5] | max response [6] | Potency [7] | Potency [8] | max response [9] | max response [10] | activity change % (negative = inhibition) [11] | activation [12] | activation [13] | max response [14] | max response [15] | max response [16] | Potency [17] | max response [18] | outcome [19] | Potency [20]
1 | Nc1nc(N)nc(-c2ccccc2)n1 | inactive | inactive | -8.55% (inactive) | 20.7% | inactive | -9.5% | inactive | inactive | -13.3% | -4.65% (inactive) | 13.3% (inactive) | 0.267% (inactive) | 5.62% (inactive) | 0.149% (inactive) | -8.33% (inactive) | -4.29% (inactive) | inactive | 2.49% (inactive) | inactive | –
2 | CCCCCCCCCCCC(=O)N(C)CC(=O)O | inactive | inactive | -0.898% (inactive) | – | – | 21.8% | inactive | inactive | 7.91% | – | 5.42% (inactive) | – | 0.0412% (inactive) | – | 19.7% (inactive) | -6.6% (inactive) | inactive | -2.95% (inactive) | inactive | –
3 | OCC(CO)(CO)COCC(CO)(CO)CO | inactive | inactive | – | – | inactive | -6.03% | inactive | inactive | -4.98% | -11.8% (inactive) | -4.48% (inactive) | -2.64% (inactive) | 3.82% (inactive) | 0.242% (inactive) | – | -12.4% (inactive) | inactive | 3.21% (inactive) | – | inactive
4 | CC(=O)OC(C)(C)C1CC=C(C)CC1 (stereo not drawn) | inactive | inactive | – | -21.5% | inactive | -9.79% | inactive | inactive | -19.2% | -1.89% (inactive) | -6.17% (inactive) | – | -2.57% (inactive) | -5.04% (inactive) | -6.08% (inactive) | -11.3% (inactive) | inactive | -1.76% (inactive) | inactive | inactive
5 | CN(C)C(=O)Nc1ccccc1 | inactive | inactive | – | 13.2% | inactive | -10.1% | inactive | inactive | -0.672% | -1.05% (inactive) | -24.6% (inactive) | -1.78% (inactive) | 2.58% (inactive) | -2.12% (inactive) | 1.07% (inactive) | 1.22% (inactive) | – | 1.09% (inactive) | inactive | inactive
6 | CC(C)CCCCCOC(=O)CS | inactive | inactive | 5.28% (inactive) | – | inactive | -0.354% | inactive | inactive | -2.29% | -5.77% (inactive) | -8.58% (inactive) | 3.32% (inactive) | -0.874% (inactive) | 0.461% (inactive) | -0.966% (inactive) | -8.32% (inactive) | inactive | -1.37% (inactive) | inactive | –
